Akt phos inh = inhibitors of Akt phosphorylation. activity change, % for hits at 50 µM. Neuro2A IGF-stimulated pAkt S473 HTRF, 20 min; hits give low values. 360,000 compounds, 0.32% hits; in the data active = activity change below about -80%; inconclusive = mostly about -51% to -80%; note: % is set by controls: 0 for no effect and ±100 for the full control effect
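Single-point screen (50 µM final compound) in Neuro2A cells stimulated 20 min with 6 nM IGF at 37 deg C. After lysis, Ser473-phosphorylated Akt read by HTRF (ex 330 nm, em 615/665 nm) as the 665/615 ratio.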
RXFP1 agonist = agonists of human relaxin receptor RXFP1; HEK293T-RXFP1 cAMP TR-FRET, 30 min; response scale: percent of porcine relaxin response, buffer zero; 370,000 compounds, 0.3% hits; Q9HBX9; Potency, µM (series often up to 57.5 µM), without a hit: top-dose activation, usual class: activators; active = well fitted activation curve with a large enough effect; inconclusive = small, poorly fitted or top-dose-only effect; note: potency is the fitted concentration of half-maximal effect; % is set by controls: 0 for no effect and ±100 for the full control effect; nearly all actives have a fitted effect of over 60% in size
Target sequence (Q9HBX9 whole entry, looked up): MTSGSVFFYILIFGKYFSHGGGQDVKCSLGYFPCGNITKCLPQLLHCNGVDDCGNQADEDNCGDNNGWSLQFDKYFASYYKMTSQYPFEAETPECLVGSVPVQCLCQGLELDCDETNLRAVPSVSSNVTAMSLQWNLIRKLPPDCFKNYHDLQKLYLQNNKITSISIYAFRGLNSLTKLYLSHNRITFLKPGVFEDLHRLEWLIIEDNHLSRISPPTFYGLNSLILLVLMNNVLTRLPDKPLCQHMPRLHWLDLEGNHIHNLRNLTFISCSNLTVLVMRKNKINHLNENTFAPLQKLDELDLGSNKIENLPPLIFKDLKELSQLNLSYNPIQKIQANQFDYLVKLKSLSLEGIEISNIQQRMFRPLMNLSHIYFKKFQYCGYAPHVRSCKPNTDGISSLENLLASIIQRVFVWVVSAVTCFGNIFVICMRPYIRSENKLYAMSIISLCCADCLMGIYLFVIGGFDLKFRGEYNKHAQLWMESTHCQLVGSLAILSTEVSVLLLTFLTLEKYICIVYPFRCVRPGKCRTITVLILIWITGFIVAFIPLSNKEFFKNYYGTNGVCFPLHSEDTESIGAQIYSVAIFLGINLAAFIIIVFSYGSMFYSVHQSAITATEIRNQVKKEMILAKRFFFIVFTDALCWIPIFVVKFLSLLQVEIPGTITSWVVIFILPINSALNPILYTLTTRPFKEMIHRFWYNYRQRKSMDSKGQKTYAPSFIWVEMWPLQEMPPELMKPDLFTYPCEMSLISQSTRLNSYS
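HEK293T cells stably expressing RXFP1 were pretreated with the PDE4 inhibitor Ro 20174, exposed to compounds for 30 min at 37C, lysed, and cAMP was read by TR-FRET. Data normalized to buffer (basal) and 29 nM porcine relaxin (100%).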
gsp antagonist = gsp mutant antagonism; Potency, µM (highest dose often 76.9 µM), inactives show at the highest dose activity change, negative = inhibition, most hits filed as inhibitors; AID 624288; gsp-mutant cells, cAMP HTRF, 30 min; 340,000 compounds, 0.4% hits; calls by dose curve; cell line not stated here;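 note: intracellular cAMP measured with PDE inhibitor Ro 20-1724 present during compound exposure; potency is the fitted concentration of half-maximal effect; % is set by controls: 0 for no effect and ±100 for the full control effect; nearly all actives have a fitted effect of over 65% in size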
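Cells in G418 medium, seeded 16-24 h, 37C; buffer exchange to DPBS + 1 mM CaCl2, 0.5 mM MgCl2, 0.05% BSA; cpds in DMSO + […] (300 uM stock), 30 min 37C; HTRF cAMP detection.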
gsp ag = gsp mutant agonism. 340,000 compounds, 0.13% hits. gsp mutant cells, cAMP HTRF, 30 min. Potency, µM (titrated, usually from 76.9 µM), for the others: at the highest dose activation (cAMP increase), usual class: activators; active = well fitted activation curve with a large enough effect; inconclusive = small, poorly fitted or top-dose-only effect, or another doubt; inactive = no such curve, though single readings can be large or run the other way; cell line not stated here;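 note: phosphodiesterase inhibitor Ro 20-1724 added with compounds to block cAMP breakdown; potency is the fitted concentration of half-maximal effect; nearly all actives have a fitted effect of over 60% in size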
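Cells stably selected in G418 were plated at 2000/well, grown 16-24 hr, then given compounds in DMSO with the PDE inhibitor […] (300 uM solution added) for 30 min at 37C; cAMP was read by HTRF.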
RXFP1 antagonist = antagonists of human relaxin receptor RXFP1; Q9HBX9; HEK293-RXFP1, relaxin-stimulated cAMP HTRF, 30 min; hits give low values; activity change, negative = inhibition, % at 57.5 µM; 350,000 compounds, 0.59% hits;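 active = activity change of -60% or lower, but not beyond a set lower limit; inconclusive = change between -60% and -40%, or beyond the set limit; inactive = change above -40%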; note: % is set by controls: 0 for no effect and ±100 for the full control effect
TSHR antagonist = human thyrotropin receptor antagonism; P16473; TSHR-expressing cells, TSH-stimulated cAMP HTRF, 2 h; hits give low values; activity change, negative = inhibition, % at 11.5 µM; 330,000 compounds, 0.2% hits; AID 504810;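 active = activity change below a set negative limit, meaning inhibition stronger than a set level, cut at about -70% in these data; inconclusive = activity change between two set negative limits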; note: % is set by controls: 0 for no effect and ±100 for the full control effect
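TSHR-expressing cells, 200/well, pre-treated with compound, then stimulated with EC80 TSH (4nM final) for 2 hours at 37 deg C. cAMP measured by competitive HTRF: anti-cAMP cryptate antibody in lysis buffer plus cAMP-d2, read after 30 minutes at room temperature.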
* marks the source's active call; other numbers are inactive results; i = inactive; ? = inconclusive; nt = no result shown; [ ] = remark or other dose. Shown are actives, neighbours in structure and some others; about 1.3% of the full set was active somewhere.

SMILES	Akt phos inh	RXFP1 agonist	gsp antagonist	gsp ag	RXFP1 antagonist	TSHR antagonist
NC(=S)N/N=C/c1ccc(-c2ccc(Cl)c(Cl)c2)o1	i	0%	-5%	?	-19	6
CC(C)(C)C(=O)NC(=S)NNC(=O)c1ccc(-c2ccccc2)cc1	i	0%	5%	0%	-38	-81*
O=C(NC1CCN(S(=O)(=O)c2ccccc2)CC1)c1cccc(F)c1	i	-1%	8%	10%[15.4 µM]	-12	-9
Cn1c(SCC(=O)NC2CCCCC2)nnc1-c1ccncc1	i	1%	8%	?	-22	-15
C[C@H](NC(=O)OC(C)(C)C)c1nnc(SCC(=O)Nc2cccc(Cl)c2)o1	i	1%	-16%	7%	1	-15
CCNc1nc(Oc2ccc(C(=O)OC)cc2)nc(SC)n1	i	-1%	-6%	0%	-4	3
CCOC(=O)CS(=O)(=O)c1nc(-c2ccccc2)cc(C(F)(F)F)n1	i	0%	6%[15.4 µM]	12%	-78*	?
CCOc1ccc(-c2csc(/C(C#N)=C\c3ccc(O)c([N+](=O)[O-])c3)n2)cc1	i	0%	-93%	-35%	nt	-83*
COc1ncccc1C(=O)N1CCC(n2nccc2NC(=O)CC(C)C)CC1	i	1%	10%	?	-3	8
O=C(CC(=O)c1ccccc1O)c1ccc(F)cc1	i	4%	40µM*	?	-35	-9
COc1ccc(C(CCNCc2ccccc2)c2ccc(F)cc2)cc1 (stereo unspecified)	i	0%	-3%	-4%	-1	11
CC(C)(C)c1nnc(N/N=C/c2cc(Br)ccc2O)n(N)c1=O	i	1%	28µM*	-6%	-88*	-37
CC1(C)CC(NC(=S)NC(=O)c2cc(Br)ccc2Cl)CC(C)(C)N1	i	1%	6%	-31%	0	-5
O=C(Nc1ccc(-n2cccc2)cc1)C1CC1	i	-1%	11µM*	-2%[15.4 µM]	1	2
CCCCCn1c(SCCc2ccccc2)nc2c1c(=O)[nH]c(=O)n2C	-112%*	3%	2%	4%	-1	12
C#CCNC(=O)C[C@@H]1C[C@@]2(C(=O)OC)CCCCC=C2N(CCCCCCCC)C1=O	i	nt	nt	nt	nt	nt
Cc1ccc(S(=O)(=O)N2CCN(C(=O)c3c(C)nn(-c4ccccc4)c3Cl)CC2)cc1	i	-1%	?	-43%	-5	6
O=C(NCc1cccs1)c1nn(-c2ccccc2)nc1CO	nt	1%	nt	nt	-25	nt
COc1ccc(-c2csc(NC(=O)c3ccccc3NS(=O)(=O)c3ccc(C)cc3)n2)cc1	i	3%	?	?	?	-82*
O=C(Nc1ccc(C(=O)c2ccccc2)cc1)c1ccccc1	i	4%	40µM*	0%[15.4 µM]	-31	-2
Cc1cc(NC(=O)CSc2ccc3nnc(-c4ccccn4)n3n2)no1	i	11%	6%	6.3µM*	nt	16
CN(CC(=O)Nc1ccc(F)c(F)c1F)C(=O)CCc1nc2sc3c(c2c(=O)[nH]1)CCCC3	i	3%	-5%	18%[15.4 µM]	-63*	5
CC1(C)CC(=O)c2cnc(NC(=O)CSC(=S)N3CCCCC3)nc2C1	i	-10%	4%	0%[15.4 µM]	1	5
O=C(NCC(c1ccccc1)c1ccccc1)c1nn(-c2ccccc2Cl)nc1CO	nt	1%	nt	nt	-66*	nt
COc1cccc(NC(=O)CCc2nc(-c3ccccc3F)no2)c1	i	-2%	-9%	-9%	-4	-2
SMILES	Akt phos inh	RXFP1 agonist	gsp antagonist	gsp ag	RXFP1 antagonist	TSHR antagonist
O=C(Nc1ccc(F)cc1)N1CCOCC1	nt	0%	4%	12%	0	11
C=CCn1c(=N)c(S(=O)(=O)c2ccc(C)c(C)c2)cc2c(=O)n3ccccc3nc21	i	2%	-4%	-80%	6	-4
Cc1c(C(=O)NC2CCCCC2C)oc2ccccc12 (stereo unspecified)	i	0%	7.1µM*	?	-6	-20
CC(=O)c1ccc(NC(=S)NCCc2cccc(Cl)c2)cc1	i	4%	-26%	21%	2	-1
O=C(COc1cccnc1[N+](=O)[O-])NCCc1ccc(Cl)cc1Cl	i	-1%	-1%	26%	-9	-3
CN(C)c1ccc(NC(=O)N2CCOCC2)cc1	i	0%	?	0%	-69*	-36
CC(C)(C)c1ccc(C(=O)N(Cc2ccc(F)cc2)Cc2ccco2)cc1	nt	1%	nt	nt	-79*	nt
COc1cc(C(=O)NC(=S)Nc2ccc(Cc3ccncc3)cc2)cc(OC)c1OC	i	-3%	32µM*	-71%	-1	-1
COc1ccc(-c2nc(CSCC(=O)N3CCN(c4ccccc4F)CC3)c(C)o2)cc1	nt	1%	nt	nt	?	nt
CC(C)(C)c1ccccc1NC(=O)c1cnn2c(C(F)F)cc(-c3ccccc3)nc12	nt	2%	nt	nt	nt	nt
CCCCOC(=O)NS(=O)(=O)c1sc(CC(C)C)cc1-c1ccc(Cn2c(CC)nc3c(C)cc(C)nc32)cc1	nt	3%	nt	nt	nt	-23
Cc1cccc(NC(=O)Cn2c(=O)n(Cc3ccco3)c(=N)c3c4c(sc32)COC(C)(C)C4)c1	i	1%	-6%	-33%	-6	-11
CC(C)Cn1c(N)c(C(=O)COC(=O)c2cnc(Cl)c(Cl)c2)c(=O)n(C)c1=O	i	0%	35µM*	-40%	-36	-2
CCOc1cccc(-c2c(C(=O)N/N=C/c3ccsc3)nnn2-c2nonc2N)c1	i	0%	-30%	14%	-61*	8
O=C(CSc1nnc(-c2cccs2)n1-c1ccccc1)Nc1ccccc1	-92%*	?	17%	?	-6	12
O=C(N/N=C/c1ccc(O)cc1)c1cc(-c2ccccc2)nc2ccccc12	i	1%	-17%	-21%	-8	-7
CCOc1c(N2CCOCC2)cnn(C)c1=O	nt	nt	nt	nt	-12	nt
O=C(NC1CC1)C1CCN(c2ccc(S(=O)(=O)N3CCOCC3)cc2)CC1	i	2%	-8%	?	-16	5
CC(=O)c1ccc(N2CCN(CC(O)COC(c3ccccc3)c3ccccc3C)CC2)cc1 (stereo unspecified)	i	-6%	?	-29%[15.4 µM]	-28	4

Screening results: PubChem BioAssay, National Center for Advancing Translational Sciences (NCATS)
